Inconclusive results are not listed. Where a call stands in place of a potency, no number is given. Activity calls are given as the source filed them. Calls come from the whole dose curve; as a rule, active = well fitted curve in the direction sought with a large enough effect; inconclusive = small, poorly fitted or top-dose-only effect, or another doubt; inactive = no such curve, though single readings can be large; an effect the other way counts as inactive or inconclusive.
How the values were obtained:
[1] = S16 Schwann cell PMP22 intronic element firefly luciferase assay (AID 624032); note: nearly all actives have a fitted effect of over 30% in size
In short: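 Luciferase reporter of PMP22 intronic-element expression in stably transfected S16 rat Schwann cells, read by ONE-Glo luminescence after 24 h compound exposure at 37 C. Activity scaled between DMSO (0%) and positive-control PTC124; concentration-effect curves quality-classified.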

[2] = test system: 3D7; assay: qHTS profiling for inhibitors of Plasmodium falciparum proliferation (AID 504749); note: nearly all actives have a fitted effect of over 60% in size; note: potency is the fitted concentration of half-maximal effect; conditions: P. falciparum in erythrocytes, SYBR Green DNA, 72 h; series mostly up to 12.8 µM
In short: (§1)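 In a 72 h erythrocytic culture (37 C, humidified, 5% CO2) at 2.5% hematocrit and 0.3% starting parasitemia, compounds were tested; SYBR Green I in detergent lysis buffer stained parasite DNA overnight.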

[3] = test system: AA1029; assay: as above; conditions: P. falciparum in erythrocytes, SYBR Green DNA, 72 h; series mostly up to 12.8 µM
In short: as §1

[4] = test system: CP260; assay: as above; conditions: P. falciparum in erythrocytes, SYBR Green DNA, 72 h; series mostly up to 12.8 µM
In short: as §1

[5] = test system: CP268; assay: as above; conditions: P. falciparum in erythrocytes, SYBR Green DNA, 72 h; series mostly up to 12.8 µM
In short: as §1

[6] = test system: CP286; assay: as above; conditions: P. falciparum in erythrocytes, SYBR Green DNA, 72 h; series mostly up to 12.8 µM
In short: as §1

[7] = test system: CP291; assay: as above; conditions: P. falciparum in erythrocytes, SYBR Green DNA, 72 h; series mostly up to 12.8 µM
In short: as §1

[8] = test system: DFO2036; assay: as above; conditions: P. falciparum in erythrocytes, SYBR Green DNA, 72 h; series mostly up to 12.8 µM
In short: as §1

[9] = test system: DIV14; assay: as above; conditions: P. falciparum in erythrocytes, SYBR Green DNA, 72 h; series mostly up to 12.8 µM
In short: as §1

[10] = test system: DIV17; assay: as above; conditions: P. falciparum in erythrocytes, SYBR Green DNA, 72 h; series mostly up to 12.8 µM
In short: as §1

[11] = test system: GB4; assay: as above; conditions: P. falciparum in erythrocytes, SYBR Green DNA, 72 h; series mostly up to 12.8 µM
In short: as §1

[12] = test system: ICS; assay: as above; conditions: P. falciparum in erythrocytes, SYBR Green DNA, 72 h; series mostly up to 12.8 µM
In short: as §1

[13] = test system: PAD; assay: as above; conditions: P. falciparum in erythrocytes, SYBR Green DNA, 72 h; series mostly up to 12.8 µM
In short: as §1

[14] = test system: TAB109; assay: as above; conditions: P. falciparum in erythrocytes, SYBR Green DNA, 72 h; series mostly up to 12.8 µM
In short: as §1

[15] = test system: TAB165; assay: as above; conditions: P. falciparum in erythrocytes, SYBR Green DNA, 72 h; series mostly up to 12.8 µM
In short: as §1

[16] = test system: W2; assay: as above; conditions: P. falciparum in erythrocytes, SYBR Green DNA, 72 h; series mostly up to 12.8 µM
In short: as §1

[17] = test system: CP194; assay: as above; conditions: P. falciparum in erythrocytes, SYBR Green DNA, 72 h; series mostly up to 12.8 µM
In short: as §1

[18] = test system: CP203; assay: as above; conditions: P. falciparum in erythrocytes, SYBR Green DNA, 72 h; series mostly up to 12.8 µM
In short: as §1

[19] = test system: CP315; assay: as above; conditions: P. falciparum in erythrocytes, SYBR Green DNA, 72 h; series mostly up to 12.8 µM
In short: as §1

[20] = test system: CP266; assay: as above; conditions: P. falciparum in erythrocytes, SYBR Green DNA, 72 h; series mostly up to 28.7 µM
In short: as §1

SMILES	Potency [1]	Potency [2]	Potency [3]	Potency [4]	Potency [5]	Potency [6]	Potency [7]	Potency [8]	Potency [9]	Potency [10]	Potency [11]	Potency [12]	Potency [13]	Potency [14]	Potency [15]	Potency [16]	Potency [17]	Potency [18]	Potency [19]	Potency [20]
CCN(CC)CCC[C@H](C)Nc1ccnc2cc(Cl)ccc12	inactive	158 nM (active)	8910 nM (active)	3980 nM (active)	4260 nM (active)	3160 nM (active)	3380 nM (active)	3980 nM (active)	1690 nM (active)	3790 nM (active)	1510 nM (active)	3980 nM (active)	3550 nM (active)	3550 nM (active)	5620 nM (active)	6010 nM (active)				
NS(=O)(=O)c1cc([C@@]2(O)NC(=O)c3ccccc32)ccc1Cl	inactive	inactive	inactive	inactive	inactive	inactive	inactive	inactive	inactive	inactive	inactive	inactive	inactive	inactive	inactive	inactive	inactive	inactive	inactive	
CCN(CC)CCC[C@H](C)Nc1c2ccc(Cl)cc2nc2ccc(OC)cc12		89.1 nM (active)	631 nM (active)	501 nM (active)	478 nM (active)	282 nM (active)	379 nM (active)	398 nM (active)	478 nM (active)	536 nM (active)	379 nM (active)	158 nM (active)	398 nM (active)	501 nM (active)	398 nM (active)	338 nM (active)	1510 nM (active)	2130 nM (active)	3010 nM (active)	1510 nM (active)
CCC[C@H]1C(=O)N2C(N(C)C)=Nc3ccc(C)cc3N2C1=O	inactive	inactive	inactive	inactive	inactive	inactive	inactive	inactive	inactive	inactive	inactive	inactive	inactive	inactive	inactive	inactive	inactive	inactive	inactive	inactive
CN(N=O)C(=O)N[C@H]1[C@@H](O)[C@H](O)[C@H](CO)O[C@@H]1O	inactive	inactive	inactive	inactive	inactive	inactive	inactive	inactive	inactive	inactive	inactive	inactive	inactive	inactive	inactive	inactive	inactive	inactive	inactive	inactive
COCCc1ccc(OC[C@H](O)CNC(C)C)cc1	inactive	inactive	inactive	inactive	inactive	inactive	inactive	inactive	inactive	inactive	inactive	inactive	inactive	inactive	inactive	inactive	inactive	inactive	inactive	inactive
CO[C@H]1C[C@@H](O[C@@H]2[C@H](C)[C@H](O[C@@H]3O[C@@H](C)C[C@@H](N(C)C)[C@@H]3O)[C@H](C)C[C@]3(CO3)C(=O)[C@H](C)[C@H](O)[C@H](C)[C@H](C)OC(=O)[C@@H]2C)O[C@@H](C)[C@H]1O	inactive	inactive	inactive	inactive	inactive	inactive	inactive	inactive	inactive	inactive	inactive	inactive	inactive	inactive	inactive	inactive	inactive	inactive	inactive	inactive
COc1ccccc1OC[C@H](O)COC(N)=O	inactive	inactive	inactive	inactive	inactive	inactive	inactive	inactive	inactive	inactive	inactive	inactive	inactive	inactive	inactive	inactive	inactive	inactive	inactive	inactive

— PubChem BioAssay (NCATS)
